From PubChem BioAssay come the findings set out here.

Structures are written as SMILES. Inconclusive results are not listed. Active and inactive are the calls of the source.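 The calls were made as follows, unless noted: active = GFP signal, as percent of the solvent control, above the screen mean plus 3 SD, about 149; inconclusive = no reading because the compound's own fluorescence upset strain identification; inactive = the rest.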

Assay [1] can be described thus: yeast TOR pathway RPL19A-GFP modulators, primary screen, cell-based, S. cerevisiae, multiplex flow cytometry (AID 1862; in the data active = percent of DMSO control GFP below about 86%;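 also: lower values mimic rapamycin by blocking the RPL19A rise seen in DMSO cells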). Conditions: S. cerevisiae RPL19A-GFP strain, flow cytometry fluorescence, 3 h; at 10 µM; stronger effect = lower value. For orientation: Flow cytometry measures light scatter and fluorescence of single cells or particles in a stream.
A short description of assay [2]: modulators of MEP2-GFP levels in yeast, primary screen, S. cerevisiae, multiplex flow cytometry (AID 1867;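 active = GFP response, as percent of the DMSO control, above the screen-wide mean plus 3 SD, about 139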;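 also: median GFP channel fluorescence of barcode-gated MEP2-GFP cells measured by flow cytometry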). Conditions: S. cerevisiae MEP2-GFP strain, 3 h, at 10 µM, stronger effect = higher value, 100% means same as DMSO wells.
A short description of assay [3]: modulators of CIT2-GFP expression in yeast, primary screen, S. cerevisiae, GFP fusion, multiplex flow cytometry (AID 1870;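 active = percent response above a set limit, the screen-wide mean plus 3 SD, cut at about 130% in these data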;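 also: barcoded CIT2-GFP strain pooled with four other GFP strains with rapamycin as positive control; median GFP fluorescence per well over plate mean of DMSO wells so 100% = DMSO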). Conditions: 3 h, at 10 µM, stronger effect = higher value.
Assay [4] can be described thus: modulators of LAP4-GFP expression in yeast, primary screen, S. cerevisiae, multiplex flow cytometry (AID 1873). Conditions: 3 h, at 10 µM, stronger effect = higher value.
Assay [5] in a line: modulators of AGP1-GFP expression in yeast TOR pathway, primary screen, cell-based, multiplex flow cytometry, S. cerevisiae (AID 1887;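 active = GFP signal above the screen-wide mean plus 3 SD, that is over about 124.5% of the solvent control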;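 also: AGP1-GFP fusion strain of S. cerevisiae within a five-strain barcoded multiplex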). Conditions: 3 h, at 10 µM, stronger effect = higher value.
The nature of assay [6]: inhibitors of CD8+ T cell-vesicle binding, pilot screen, LFA-1/ICAM-1 modulator project, MLPCN validation set, flow cytometry (AID 2523;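 active = response below a set limit, under 55% cells CD8-positive and vesicle-bound, and CD8 cells' 90th-percentile brightness under 279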;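 as to vesicle binding response: mean PE anti-B7-1 fluorescence of CD8+ cells relative to row control; 100% = QL9-loaded vesicles with DMSO vehicle in the same plate row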). Conditions: 2C mouse CD8+ T cells, at 7 µM, stronger effect = lower value; double positive events: measured here: CD8+/vesicle+ event percentage.
In assay [7] the target is Integrin beta-1 (Homo sapiens) + Integrin alpha-4 (Homo sapiens) (UniProt P13612+P05556). Kind of assay: inhibition of HUTS-21 binding to VLA-4, pilot screen, VLA-4 allosteric modulator project, U937 cells, HUTS-21 mAb, flow cytometry, validation set (AID 2674;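 active = inhibition above 50%, about 3 SD of the validation set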;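 also: antibody binding induced by the VLA-4 ligand LDV present at three times its Kd; 0% = LDV ligand with antibody and no compound and 100% = antibody without LDV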). Conditions: HUTS-21 LIBS mAb binding, at 6.7 µM, stronger effect = higher value, binding induced by LDV ligand.
Assay [8] can be described thus: superoxide lowering in aged yeast cells, pilot screen, validation compound set (AID 2706;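 active = superoxide response below 65% of plate, a cut near 3 SD across the whole screen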;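 also: yeast exposed to compound for one week at 30 degrees C before staining; 100% = mean of all compound wells on the same plate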). Conditions: S. cerevisiae aging, superoxide DHE fluorescence; at 10 µM; stronger effect = lower value.
Assay [9] concerns the target Beta-adrenergic receptor kinase 1 (Homo sapiens) (UniProt P25098). Kind of assay: GRK2 binders displacing RNA aptamer, biochemical, validation, human GRK2, bead flow cytometry (AID 488806;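 active = aptamer binding inhibition above 30%, about 3 SD of noise from non-fluorescent compounds; inactive = inhibition at or below 30%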). Conditions: bead-bound GRK2, FAM-aptamer displacement, at 10 µM, stronger effect = higher value.
Assay [10] concerns the target Beta-2 adrenergic receptor (Homo sapiens) (UniProt P07550). As to the kind of experiment: beta2AR agonists driving receptor internalization, pilot screen, cell-based, FAP fluorogen, flow cytometry, validation set (AID 504459;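 active = percent response above 42, roughly 3 SD of non-fluorescent test compounds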;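 also: agonist-driven loss of surface beta2AR via internalization measured by FAP dye flow cytometry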). Conditions: Am2.2-beta2AR cells, FAP surface receptor flow cytometry; at 10 µM; stronger effect = higher value.
The target in assay [11] is AP-2 complex subunit beta (Homo sapiens) (UniProt P63010). As to the kind of experiment: inhibitors of arrestin peptide binding to AP2, pilot screen, biochemical, validation set, GST-AP2 beads, flow cytometry (AID 504541;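 active = inhibition above 54%, about 3 SD of non-fluorescent compounds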;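 also: AP2 carries R879A mutation and is captured from E. coli lysate; bead-bound FITC arrestin peptide fluorescence measuring arrestin peptide binding to AP2; 0% = DMSO wells and 100% = excess unlabeled arrestin peptide control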). Conditions: FITC arrestin peptide, at 10 µM, stronger effect = higher value, AP2 beta2 appendage fragment, R879A mutant.
Assay [12] is described as follows: yeast V-ATPase proton transport modulators, S. cerevisiae, pHLuorin, HTS validation (AID 504600; in the data active = response above about 15%;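 also: plate controls were DMSO for no effect and reference compound for full effect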). Conditions: S. cerevisiae pHLuorin cytosolic pH, at 10 µM, stronger effect = higher value.
The test system of assay [13] is anti-desmoglein-3 scFv antibody binding to human DSG3. Kind of assay: inhibitors of anti-DSG3 scFv binding to DSG3, pilot screen, biochemical, validation compound set, bead-based, flow cytometry (AID 588368;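 active = binding below the plate cutoff, the plate median minus 3 SD, with a reading above zero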;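 also: signal is the median channel fluorescence of bead-bound GFP antibody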). Conditions: Protein G beads, DSG3-Fc, scFv-GFP binding, at 10 µM, stronger effect = lower value.
The nature of assay [14]: inhibitors of fungal efflux pumps CDR1, CDR2, MDR1, pilot screen, validation compound set, multiplex, phenotypic (AID 588506;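 active = efflux inhibition above 0.42, the validation set average plus 4 SD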;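 also: Nile Red retained in cells so higher fluorescence means more efflux inhibition; 0 = negative control wells and 1 = enniatin B 25 µM full block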). Conditions: S. cerevisiae pump-expressing triplex, Nile Red efflux flow cytometry; at 10 µM; stronger effect = higher value; the pumps come from Candida albicans.
The target in assay [15] is ATP-binding cassette sub-family B member 6 (Homo sapiens) (UniProt Q9NP58). As to the kind of experiment: ABCB6 transporter inhibitors, pilot screen, K562-ABCB6 cells, flow cytometry, validation set (AID 588550;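 active = inhibition above the screen-wide mean plus 3 SD, about 51%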;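 also: 0% = DMSO wells and 100% = benzethonium chloride 70 µM positive control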). Conditions: K562-ABCB6 porphyrin accumulation, 1 h, at 10 µM, stronger effect = higher value.
Assay [16] in a line: promoters of myeloid differentiation in arrested cells, primary screen, cell-based, GFP/MAC1 double positive, flow cytometry, validation set (AID 588685;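 active = differentiation response of at least 50%, scaled between solvent and reference control, from cells with both markers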;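 also: compound exposure lasts four days before antibody staining and flow analysis; 0% = DMSO wells and 100% = 5 µM fulvestrant positive control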). Conditions: ER-HoxA9 marrow cells, stronger effect = higher value, normalized: vehicle 0, fulvestrant 100.

Sequence of Integrin beta-1 (Homo sapiens) + Integrin alpha-4 (Homo sapiens) (P05556 whole entry, looked up): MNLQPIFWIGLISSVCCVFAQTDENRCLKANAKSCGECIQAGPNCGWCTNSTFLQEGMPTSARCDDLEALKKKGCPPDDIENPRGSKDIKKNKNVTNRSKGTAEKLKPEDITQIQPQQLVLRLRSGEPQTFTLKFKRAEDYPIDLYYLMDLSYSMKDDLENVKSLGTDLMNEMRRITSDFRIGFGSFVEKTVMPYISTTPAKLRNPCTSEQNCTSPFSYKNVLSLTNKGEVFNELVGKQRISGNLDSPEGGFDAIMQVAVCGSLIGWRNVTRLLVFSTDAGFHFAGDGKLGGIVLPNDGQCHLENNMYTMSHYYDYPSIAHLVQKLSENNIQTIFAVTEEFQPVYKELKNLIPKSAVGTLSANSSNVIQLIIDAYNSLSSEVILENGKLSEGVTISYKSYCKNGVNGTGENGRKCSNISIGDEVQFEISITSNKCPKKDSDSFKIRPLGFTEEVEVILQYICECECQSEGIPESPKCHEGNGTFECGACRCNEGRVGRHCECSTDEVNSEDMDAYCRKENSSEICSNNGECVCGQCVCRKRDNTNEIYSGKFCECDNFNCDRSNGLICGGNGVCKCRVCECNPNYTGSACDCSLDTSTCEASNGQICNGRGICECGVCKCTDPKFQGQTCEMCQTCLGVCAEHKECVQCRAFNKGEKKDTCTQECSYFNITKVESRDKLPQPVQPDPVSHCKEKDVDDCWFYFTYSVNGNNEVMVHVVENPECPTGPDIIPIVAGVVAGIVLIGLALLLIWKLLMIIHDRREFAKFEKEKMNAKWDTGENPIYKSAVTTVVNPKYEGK
Sequence of Integrin beta-1 (Homo sapiens) + Integrin alpha-4 (Homo sapiens) (P13612 whole entry, looked up): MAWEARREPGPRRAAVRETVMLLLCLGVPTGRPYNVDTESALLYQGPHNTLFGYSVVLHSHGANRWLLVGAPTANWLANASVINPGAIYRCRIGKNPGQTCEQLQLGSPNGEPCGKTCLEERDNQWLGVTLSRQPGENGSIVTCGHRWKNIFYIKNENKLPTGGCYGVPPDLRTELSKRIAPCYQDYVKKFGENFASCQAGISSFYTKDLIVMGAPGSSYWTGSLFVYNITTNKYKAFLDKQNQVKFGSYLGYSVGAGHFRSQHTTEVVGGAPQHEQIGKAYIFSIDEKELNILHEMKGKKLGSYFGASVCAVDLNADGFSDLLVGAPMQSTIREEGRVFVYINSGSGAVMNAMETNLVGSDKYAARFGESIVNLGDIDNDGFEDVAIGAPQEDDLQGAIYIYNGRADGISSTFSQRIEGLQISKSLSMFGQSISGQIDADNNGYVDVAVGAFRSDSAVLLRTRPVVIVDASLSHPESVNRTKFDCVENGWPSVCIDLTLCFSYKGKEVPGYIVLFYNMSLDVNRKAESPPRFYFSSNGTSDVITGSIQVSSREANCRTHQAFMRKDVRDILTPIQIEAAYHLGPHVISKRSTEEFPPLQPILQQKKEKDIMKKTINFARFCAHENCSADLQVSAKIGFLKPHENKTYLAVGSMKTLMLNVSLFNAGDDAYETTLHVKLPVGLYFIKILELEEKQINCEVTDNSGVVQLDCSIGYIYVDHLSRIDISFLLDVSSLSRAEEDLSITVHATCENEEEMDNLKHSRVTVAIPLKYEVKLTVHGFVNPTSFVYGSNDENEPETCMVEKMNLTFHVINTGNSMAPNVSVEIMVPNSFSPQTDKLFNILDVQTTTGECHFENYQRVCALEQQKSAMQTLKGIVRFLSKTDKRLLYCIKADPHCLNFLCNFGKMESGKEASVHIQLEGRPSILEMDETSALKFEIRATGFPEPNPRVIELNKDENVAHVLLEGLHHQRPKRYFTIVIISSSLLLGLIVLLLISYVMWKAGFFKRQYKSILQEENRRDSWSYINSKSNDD
Sequence of ATP-binding cassette sub-family B member 6 (Homo sapiens) (Q9NP58 whole entry, looked up): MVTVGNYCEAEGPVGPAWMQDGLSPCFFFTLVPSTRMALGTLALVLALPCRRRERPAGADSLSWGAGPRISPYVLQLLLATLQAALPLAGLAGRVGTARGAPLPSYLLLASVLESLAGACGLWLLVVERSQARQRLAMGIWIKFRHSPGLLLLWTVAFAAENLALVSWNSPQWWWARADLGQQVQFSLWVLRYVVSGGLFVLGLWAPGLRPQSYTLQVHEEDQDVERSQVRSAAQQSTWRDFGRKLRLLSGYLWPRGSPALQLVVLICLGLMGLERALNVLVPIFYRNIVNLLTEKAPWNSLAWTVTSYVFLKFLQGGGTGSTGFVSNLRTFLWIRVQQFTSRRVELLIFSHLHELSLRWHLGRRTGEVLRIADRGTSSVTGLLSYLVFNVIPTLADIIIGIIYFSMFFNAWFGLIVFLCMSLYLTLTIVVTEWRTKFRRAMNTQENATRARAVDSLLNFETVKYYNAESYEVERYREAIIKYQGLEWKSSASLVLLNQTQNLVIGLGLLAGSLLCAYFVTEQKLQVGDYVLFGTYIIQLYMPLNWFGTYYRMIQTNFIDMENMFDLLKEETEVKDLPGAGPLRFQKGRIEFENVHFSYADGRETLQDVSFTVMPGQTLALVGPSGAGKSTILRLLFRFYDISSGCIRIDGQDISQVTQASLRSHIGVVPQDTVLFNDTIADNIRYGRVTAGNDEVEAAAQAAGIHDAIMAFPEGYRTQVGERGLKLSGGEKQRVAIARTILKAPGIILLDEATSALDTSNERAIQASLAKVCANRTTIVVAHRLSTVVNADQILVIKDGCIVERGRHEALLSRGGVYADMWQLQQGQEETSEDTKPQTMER
Sequence of Beta-2 adrenergic receptor (Homo sapiens) (P07550 whole entry, looked up): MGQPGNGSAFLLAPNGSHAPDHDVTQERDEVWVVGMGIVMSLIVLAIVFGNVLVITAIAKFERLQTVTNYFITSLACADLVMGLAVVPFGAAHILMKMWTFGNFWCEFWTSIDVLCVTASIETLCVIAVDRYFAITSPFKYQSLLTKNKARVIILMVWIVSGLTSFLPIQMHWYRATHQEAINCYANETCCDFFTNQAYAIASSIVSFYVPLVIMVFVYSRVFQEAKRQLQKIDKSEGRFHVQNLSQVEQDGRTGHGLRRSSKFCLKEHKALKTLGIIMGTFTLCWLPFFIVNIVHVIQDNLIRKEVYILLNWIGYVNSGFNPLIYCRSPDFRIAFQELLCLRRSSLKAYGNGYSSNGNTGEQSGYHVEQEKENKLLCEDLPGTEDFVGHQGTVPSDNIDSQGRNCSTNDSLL
Sequence of Beta-adrenergic receptor kinase 1 (Homo sapiens) (P25098 whole entry, looked up): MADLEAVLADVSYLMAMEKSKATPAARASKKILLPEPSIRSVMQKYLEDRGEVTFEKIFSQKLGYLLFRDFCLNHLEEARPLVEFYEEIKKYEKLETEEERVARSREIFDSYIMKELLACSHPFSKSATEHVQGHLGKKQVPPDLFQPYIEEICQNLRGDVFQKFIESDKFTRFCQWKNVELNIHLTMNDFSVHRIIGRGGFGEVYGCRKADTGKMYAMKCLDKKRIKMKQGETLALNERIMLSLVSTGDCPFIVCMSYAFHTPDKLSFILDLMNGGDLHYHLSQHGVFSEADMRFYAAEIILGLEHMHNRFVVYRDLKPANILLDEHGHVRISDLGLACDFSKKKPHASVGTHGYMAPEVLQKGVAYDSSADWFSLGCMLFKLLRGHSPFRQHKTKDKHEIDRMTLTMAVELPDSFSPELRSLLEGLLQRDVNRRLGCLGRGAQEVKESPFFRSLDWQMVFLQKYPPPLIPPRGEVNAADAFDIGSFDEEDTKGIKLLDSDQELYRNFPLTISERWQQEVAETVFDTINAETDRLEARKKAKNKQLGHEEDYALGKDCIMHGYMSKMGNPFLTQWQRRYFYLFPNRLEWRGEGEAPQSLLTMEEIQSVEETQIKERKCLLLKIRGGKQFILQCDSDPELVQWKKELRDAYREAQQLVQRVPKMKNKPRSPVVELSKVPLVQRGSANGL
Sequence of AP-2 complex subunit beta (Homo sapiens) (P63010 whole entry, looked up, the tested form may be a part, one chain of several): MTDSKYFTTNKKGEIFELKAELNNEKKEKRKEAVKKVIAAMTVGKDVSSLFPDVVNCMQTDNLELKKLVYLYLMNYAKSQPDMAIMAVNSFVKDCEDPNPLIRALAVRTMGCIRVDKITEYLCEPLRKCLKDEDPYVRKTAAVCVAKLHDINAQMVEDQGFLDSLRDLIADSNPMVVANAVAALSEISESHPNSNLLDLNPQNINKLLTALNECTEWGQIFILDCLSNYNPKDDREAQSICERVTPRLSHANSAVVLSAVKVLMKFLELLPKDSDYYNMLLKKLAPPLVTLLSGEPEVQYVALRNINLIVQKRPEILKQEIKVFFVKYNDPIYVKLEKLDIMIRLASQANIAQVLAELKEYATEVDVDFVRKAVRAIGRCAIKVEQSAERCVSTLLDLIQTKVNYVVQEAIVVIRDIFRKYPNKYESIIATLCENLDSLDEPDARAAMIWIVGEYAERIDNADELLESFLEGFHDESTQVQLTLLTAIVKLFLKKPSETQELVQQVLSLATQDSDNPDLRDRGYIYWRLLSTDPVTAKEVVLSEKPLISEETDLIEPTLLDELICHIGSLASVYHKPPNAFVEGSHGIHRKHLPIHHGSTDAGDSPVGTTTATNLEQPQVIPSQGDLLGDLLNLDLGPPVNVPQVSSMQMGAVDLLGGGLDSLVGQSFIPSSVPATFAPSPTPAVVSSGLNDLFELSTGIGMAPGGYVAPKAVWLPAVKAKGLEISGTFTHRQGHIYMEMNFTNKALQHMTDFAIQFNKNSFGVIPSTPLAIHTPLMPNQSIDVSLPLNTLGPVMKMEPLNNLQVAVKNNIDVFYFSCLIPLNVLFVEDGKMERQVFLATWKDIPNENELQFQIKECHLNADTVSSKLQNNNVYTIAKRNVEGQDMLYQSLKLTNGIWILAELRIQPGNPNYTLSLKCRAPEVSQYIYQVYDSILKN

Usually inhibition stands for the drop in the measured response relative to a control, in per cent. With `CC(C)N(C(=O)Cc1ccccc1[N+](=O)[O-])C(C)C`, the percent of DMSO control GFP in assay [1] was 104% (inactive). The figures for the GFP response vs DMSO in [2] and in assay [4] were 96.3% (inactive) and 92.2% (inactive), respectively. Further, the percent response of DMSO control in [3] was 102% (inactive). Moreover, in assay [5], the GFP response, % of DMSO is 104% (inactive). The double positive events in [6] came to 60.4%. In assay [6], the vesicle binding response is 240% (inactive). In addition, the inhibition is 3.67% (inactive) in assay [7], -8.88% (inactive) in [11] and 5% (inactive) in assay [15]. In assay [8], the superoxide response (% of plate) was 104% (inactive). Further, in assay [9], the aptamer binding inhibition was 2% (inactive). For the same compound, the response in assay [10] was -2.55% (inactive); in assay [12], 1.74% (inactive). Moreover, in [13], the binding (% of control) is 103% (inactive). Besides, the efflux inhibition (fraction of control) in assay [14] was -0.13 (inactive). Further, the differentiation response in assay [16] was -26.4% (inactive).
On to `Cc1ccc(NC(=O)CSc2nc(O)c(Cc3ccccc3)c(=O)n2-c2ccccc2)cc1`, for which the percent of DMSO control GFP in assay [1] is 103% (inactive). Further, the GFP response vs DMSO is 105% (inactive) in assay [2] and 99.3% (inactive) in assay [4]. Further, the percent response of DMSO control in assay [3] is 94.2% (inactive). The GFP response, % of DMSO in assay [5] is 102% (inactive). The compound also gave a double positive events in assay [6] of 65%. Also, the vesicle binding response in [6] was 210% (inactive). Moreover, the figures for the inhibition in [7], in assay [11] and in assay [15] were -6.68% (inactive), 16.9% (inactive) and 9% (inactive), respectively. For the same compound, the superoxide response (% of plate) in assay [8] is 95.4% (inactive). Moreover, the aptamer binding inhibition in assay [9] was 3% (inactive). Moreover, the response in assay [10] is 3.5% (inactive); in assay [12], -1.44% (inactive). The binding (% of control) in assay [13] was 97.7% (inactive). Further, the efflux inhibition (fraction of control) in assay [14] is -0.17 (inactive). Moreover, in [16], the differentiation response was 1.22% (inactive).
For the compound `Cc1ccc(OCc2nc(-c3cccnc3)no2)cc1C`, the percent of DMSO control GFP in assay [1] was 92% (inactive). In addition, the GFP response vs DMSO in assay [2] was 124% (inactive); in assay [4], 75.4% (inactive). Besides, in assay [3], the percent response of DMSO control was 99.2% (inactive). In assay [5], the GFP response, % of DMSO is 88% (inactive). In assay [6], this compound came in with a double positive events of 60.5%. Further, the vesicle binding response in assay [6] was 221% (inactive). Also, the inhibition in assay [7] was -7.12% (inactive); in assay [11], 1.06% (inactive); in [15] it was 9% (inactive). The superoxide response (% of plate) in assay [8] was 101% (inactive). The aptamer binding inhibition in assay [9] was 1% (inactive). Further, the response in assay [10] was -15.7% (inactive); in assay [12], 3.35% (inactive). The binding (% of control) in assay [13] was 98.3% (inactive). Also, the efflux inhibition (fraction of control) in assay [14] is 0.27 (inactive). Moreover, the differentiation response in assay [16] is 2.46% (inactive).
On to `CO[C@@]1(NC(=O)Cc2cccs2)C(=O)N2C(C(=O)O)=C(COC(N)=O)CS[C@@H]21`, for which the percent of DMSO control GFP in [1] is 91.5% (inactive). Also, the GFP response vs DMSO in [2] is 130% (inactive); in [4] it was 83.6% (inactive). Besides, the percent response of DMSO control in assay [3] was 111% (inactive). Also, in assay [5], the GFP response, % of DMSO is 119% (inactive). The same compound returned a double positive events in [6] of 64.1%. Moreover, in [6], the vesicle binding response was 191% (inactive). For the same compound, the inhibition in assay [7] is -18.8% (inactive); in [11], 1.97% (inactive); in [15] it was 14% (inactive). For the same compound, the superoxide response (% of plate) in assay [8] was 112% (inactive). In assay [9], the aptamer binding inhibition is 9% (inactive). Also, the response is -3.96% (inactive) in [10] and -0.45% (inactive) in [12]. Further, the binding (% of control) in assay [13] is 93.6% (inactive). In addition, in assay [14], the efflux inhibition (fraction of control) was 0.16 (inactive). For the same compound, in [16], the differentiation response is -7.37% (inactive).
Regarding `CCN(CC)c1ccc([C@H]2[C@@H]3CCCC[C@]3(O)CCN2CC(=O)NCc2ccco2)cc1`, the percent of DMSO control GFP in [1] was 97.4% (inactive). Further, the values for the GFP response vs DMSO in assay [2] and in [4] were 108% (inactive) and 121% (inactive), respectively. Moreover, in assay [3], the percent response of DMSO control was 91% (inactive). For the same compound, the GFP response, % of DMSO in assay [5] was 98.5% (inactive). The same compound showed a double positive events in [6] of 60.3%. Moreover, the vesicle binding response in [6] is 190% (inactive). Further, the inhibition in assay [7] is -25% (inactive); in assay [11], -7.96% (inactive); in [15] it was 8% (inactive). The superoxide response (% of plate) in [8] is 95.1% (inactive). In addition, the aptamer binding inhibition in [9] was 4% (inactive). Further, the response was 47.5% (active) in assay [10] and 25.9% (active) in assay [12]. The binding (% of control) in assay [13] was 99.5% (inactive). Also, in assay [14], the efflux inhibition (fraction of control) is 0.33 (inactive). In addition, the differentiation response in assay [16] was -7.2% (inactive).
